Inconclusive results are not listed. Unmarked numbers belong to inactive results. Active and inactive are the calls of the source. The call rests on the fitted dose curve; in most records, active means well fitted inhibition curve with a large enough effect; inconclusive means small, poorly fitted or top-dose-only effect; inactive means no such curve, though single readings can be large or run the other way.
target: Coelenterazine h 2-monooxygenase (Renilla reniformis) (UniProt P27652); assay: qHTS Assay for Inhibitors of Sea Pansy Luciferase from the GSK Published Protein Kinase Inhibitor Set; conditions: purified Renilla luciferase, luminescence; series mostly up to 57.5 µM; activity change, negative = inhibition: at the top concentration
Sequence (P27652 whole entry, looked up): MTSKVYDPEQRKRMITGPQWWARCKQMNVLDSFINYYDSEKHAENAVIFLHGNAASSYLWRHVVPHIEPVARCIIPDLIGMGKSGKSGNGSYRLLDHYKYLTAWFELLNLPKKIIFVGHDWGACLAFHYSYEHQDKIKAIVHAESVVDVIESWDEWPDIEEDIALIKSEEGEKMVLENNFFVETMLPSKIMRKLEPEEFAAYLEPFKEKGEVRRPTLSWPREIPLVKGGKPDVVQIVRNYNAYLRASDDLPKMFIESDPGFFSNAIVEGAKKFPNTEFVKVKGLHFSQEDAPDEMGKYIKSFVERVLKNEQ
Outline: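 Purified R. reniformis luciferase (1 nM final) with 5 uM coelenterazine h in 50 mM Tris acetate pH 7.5, 100 uM NaCl, 0.01% Tween-20, 0.05% BSA. A titration, about 60 uM to 300 pM; luminescence read after about 2 min.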
Potency means the concentration at half of the fitted maximal effect.

Structure (SMILES) | activity change, negative = inhibition | Potency
COc1cc2ncn(-c3cc(OCc4ccccc4S(C)(=O)=O)c(C#N)s3)c2cc1OC | 1.76% | 
COc1cccc(-n2ncc3c(NN=Cc4ccc(C(=O)NCCN(C)C)cc4)ncnc32)c1 | 19.8% | 
COc1cc(Nc2ncc(-c3ccccc3)o2)cc(OC)c1 | 12.4% | 
Cc1cccc(Oc2nccc(-c3c(-c4ccc(F)cc4)ncn3C3CCNCC3)n2)c1C | 3.94% | 
CN1CCN(Cc2ccc(-c3cc4ncnc(Nc5ccc(OCc6cccc(F)c6)c(Cl)c5)c4s3)o2)CC1 |  | 20.6 µM (active)
c1ccc(-c2nc3n(c2-c2ccc4c(c2)OCO4)CCC3)nc1 | 24.2% | 
NS(=O)(=O)c1cccc(Nc2cc(-c3ccc(F)cc3)[nH]n2)c1 | 39.1% | 
COc1cc2ncnc(Nc3ccc4c(cnn4Cc4ccccc4)c3)c2cc1OC | 9.63% | 
O=S1CCN(Cc2ccc(-c3ccc4ncnc(Nc5ccc(OCc6ccccc6)c(F)c5)c4c3)o2)CC1 | 27% | 
O=C(OC1CNC(C#Cc2cc3ncnc(Nc4ccc5c(cnn5Cc5ccccc5)c4)c3s2)C1)N1CCOCC1 (centres undefined) | 22.5% | 
NS(=O)(=O)c1ccc(N=Nc2c(O)[nH]c3ccc(-c4cnco4)cc23)cc1 | -5.78% | 
ON=C1CCc2cc(-c3nc(C4CCNCC4)[nH]c3-c3ccncc3)ccc21 | 46.1% | 
CC1=C(C(=O)Nc2ccc3[nH]ncc3c2)C(c2ccc3ccccc3c2)CC(=O)N1 (centres undefined) | 32.4% | 
COc1ccccc1Oc1nccc(-c2c(-c3ccc(F)cc3)ncn2C2CCNCC2)n1 | 8.41% | 
NC(=O)c1sc(-n2cnc3cc(C(F)(F)F)ccc32)cc1OCc1ccccc1Br | 51.9% | 
Cc1ccc(-c2cc3c(NC(=O)C4CC4)ncnc3o2)cc1 | 6.69% | 
OCCCNc1nccc(-c2c(-c3ccc(F)cc3)nn3cc(C(F)(F)F)ccc23)n1 | 39.6% | 
O=C(Nc1n[nH]c2nnc(-c3cccnc3)cc12)C1CC1 | 31.4% | 
COC(=O)Nc1nc2ccc(S(=O)(=O)c3ccc(NC(=O)Nc4cc(C(F)(F)F)ccc4F)cc3)cc2[nH]1 | 16.9% | 
COc1ccccc1C1=C(Nc2ccccc2)C(=O)NC1=O | 38.9% | 

Structure (SMILES) | activity change, negative = inhibition | Potency
CCN1CCC(CC(=O)Nc2n[nH]c3nnc(-c4cccc(F)c4F)cc23)CC1 | 4.99% | 
CCn1c(-c2nonc2N)nc2cncc(C(=O)N3CCC(N)C3)c21 (centres undefined) | 2.39% | 
Cc1ccc(C(=O)NC2CCC2)cc1-c1ccc(C(=O)NCC2CC2)cc1 | -28% | 
COC(=O)c1sc(-n2cnc3cc(OC)c(OC)cc32)cc1OCc1ccccc1C(F)(F)F | 19.3% | 
Cc1cccc(-c2[nH]ncc2-c2ccc3ncccc3n2)n1 | 33.5% | 
COc1ccc(-c2ccncc2)cc1C(N)=O | 45.5% | 
Fc1ccc(Nc2nccc(-c3c(-c4ccc(C(F)(F)F)cc4)nn4ncccc34)n2)cc1F | 3.07% | 
COc1cc(Nc2nccc(-c3cnn4ncccc34)n2)cc(OC)c1 | 3.31% | 
O=C1Nc2ccc(C(=O)c3ccco3)cc2/C1=C/c1cc(Cl)c(O)c(Cl)c1 |  | 16.3 µM (active)
O=S1CCN(Cc2ccc(-c3ccc4ncnc(Nc5ccc(OCc6cccc(F)c6)c(Cl)c5)c4c3)o2)CC1 | 47.3% | 
CN(C)CCCn1c(-c2nonc2N)nc2cnccc21 | 11.9% | 
COc1cccc(-n2ncc3c(NN=Cc4ccc(C)cc4)ncnc32)c1 | 56.8% | 
NC(=O)c1sc(-n2cnc3ccc(C(F)(F)F)cc32)cc1OCc1ccccc1Br | 20.1% | 
Fc1ccc(-c2ncn(C3CCNCC3)c2-c2ccnc(Oc3ccc(F)c(F)c3)n2)cc1 | 14.2% | 
Cc1c2ccc(N(C)c3ccnc(Nc4cccc(S(N)(=O)=O)c4)n3)cc2nn1C |  | 18.3 µM (active)
CNC(=O)c1sc(-n2cnc3cc(OC)c(OC)cc32)cc1OCc1ccccc1C(F)(F)F | 22.9% | 
COc1cc(N2CCN(C(C)C)CC2)ccc1Nc1nc(Nc2cccc(F)c2C(=O)O)c2cc[nH]c2n1 | 8.99% | 
COC(=O)Nc1nc2ccc(Oc3ccc(NC(=O)Nc4cccc(Br)c4)cc3)cc2[nH]1 | 0.676% | 
COc1cc2ncn(-c3cc(OC(C)c4ccccc4Cl)c(C(N)=O)s3)c2cc1OC (centres undefined) | 7.79% | 

— PubChem BioAssay AID652015 (National Center for Advancing Translational Sciences (NCATS), 2013)
